This note sets out measurements from PubChem BioAssay (EPA / NIEHS).

Each structure is given as a SMILES string. Inconclusive results are not listed. Active and inactive are the calls of the source. Rule for the calls: active = hit-call score of the fitted dose curve at least 0.9, where 1 is the maximum; inconclusive = response in the unintended direction; inactive = score below 0.9.

Chain of human RAR-related Orphan Receptor beta (RORb), RORB (gene 6096) (Q92753 whole entry, looked up): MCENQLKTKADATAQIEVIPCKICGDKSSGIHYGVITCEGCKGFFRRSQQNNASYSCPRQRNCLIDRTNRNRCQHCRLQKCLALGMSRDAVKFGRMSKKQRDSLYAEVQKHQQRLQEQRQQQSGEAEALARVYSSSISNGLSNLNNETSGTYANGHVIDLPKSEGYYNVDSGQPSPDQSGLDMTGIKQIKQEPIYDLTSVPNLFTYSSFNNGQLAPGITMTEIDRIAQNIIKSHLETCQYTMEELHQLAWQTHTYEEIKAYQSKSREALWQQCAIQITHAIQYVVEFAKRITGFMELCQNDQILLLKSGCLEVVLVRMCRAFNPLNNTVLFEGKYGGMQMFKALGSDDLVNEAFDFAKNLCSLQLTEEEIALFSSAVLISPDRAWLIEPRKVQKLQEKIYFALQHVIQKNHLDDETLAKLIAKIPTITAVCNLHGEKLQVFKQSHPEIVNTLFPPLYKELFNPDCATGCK

The target of the experiment is human RAR-related Orphan Receptor beta (RORb), RORB (gene 6096) (UniProt Q92753). Kind of experiment: ATG_RORb_TRANS: Attagene TRANS-FACTORIAL HepG2 Assay for human RAR-related Orphan Receptor beta (RORb) (AID 2283010). The procedure:
ATG_TRANS is a cell-based, multiplexed-readout assay that uses HepG2, a human liver cell line, with measurements taken at 24 hours after chemical dosing in a 24-well plate.ATG_RORb_TRANS is one of 30 assay component(s) measured or calculated from the ATG_TRANS assay. It is designed to make measurements of mRNA induction, a form of inducible reporter, as detected with fluorescence intensity signals by Reverse transcription polymerase chain reaction (RT-PCR) and Capillary electrophoresis technology.Data from the assay component ATG_RORb_TRANS was analyzed into 1 assay endpoint. This assay endpoint, ATG_RORb_TRANS, was analyzed in the positive analysis fitting direction relative to DMSO as the negative control and baseline of activity. Using a type of inducible reporter, measures of mRNA for gain-of-signal activity can be used to understand the reporter gene at the transcription factor-level as they relate to the gene RORB. Furthermore, this assay endpoint can be referred to as a primary readout, because this assay has produced multiple assay endpoints where this one serves a reporter gene function. To generalize the intended target to other relatable targets, this assay endpoint is annotated to the nuclear receptor intended target family, where the subfamily is orphan.
Human liver HepG2 cells are transiently transfected with multiple reporter transcription units (MRTUs) in 6-well plates using FuGene 6 reagent (Roche; 3 ml FuGene/1 mg DNA). The MRTU constructs are regulated by a cis-regulating element (promoter). […] A major difference between the CIS and TRANS system is that in CIS activities of endogenous TFs are measured, whereas the TRANS assay evaluates changes in activities of exogenous, chimeric NR-Gal4 proteins. […] At the end of 24 hour incubation, total RNA was isolated using TriZol reagent (Invitrogen). The isolated RNA is then reverse-transcribed using oligo(dT) primer and Mo-MLV reverse transcriptase (Invitrogen) with DNAse I (Ambion) treatment for 30 min. The one-tenth of the produced cDNA was amplified by PCR using Taq DNA polymerase (Invitrogen) and two reporter sequence-specific primers. The PCR products were fluorescently labeled by primer extension with 6-arboxyfluorescein (6-FAM) 5'-labeled reporter sequence-specific primer (2 min at 95 C, 20 s at 68 C and 10 min at 72 C) and these products were digested with 5U of HpaI (New England Biolabs) for 2h at 37 C. The fragments were purified using Qiaquick PCR columns (Qiagen), analyzed on an ABI 3130xL genetic analyzer (Applied Biosystems) with peak positions identified by using a set of X-rhodamine (ROX)-labeled MapMarker1000 molecular weight standards (BioVentures). The raw capillary electrophoresis data was processed using Attagraph software (Attagene).
Consider `CNC(=C[N+](=O)[O-])NCCSCc1ccc(CN(C)C)o1`, for which the result was inactive.
In the case of `CC(C)(O)CCc1ccccc1`, the compound was classed as inactive.
Under `CCCCCCCCCCCCS` stands “inactive”; under `CCn1cc(C(=O)O)c(=O)c2ccc(C)nc21`, “inactive”; under `CC(C)COC(=O)c1ccccc1`, “inactive”.
In the case of `CC(C)CCCC(C)(C)O` it was “inactive”.
Turning to `CCCCC1CCCCC(=O)O1` (stereo not given), the call was inactive.
Turning to `CCCCCCCCCCCCOC(C)=O`, the outcome was inactive.
Under `CCC(C)C1CCCCC1=O` (stereo not given) stands “inactive”; under `COc1cc(OC)c2ccc(=O)oc2c1`, “inactive”; under `CC(O)CN` (stereo not given), “inactive”.
For the compound `CC(=O)CCc1ccc(O)cc1`, the outcome was inactive.
Under `C[C@H](CCC(=O)O)[C@H]1CC[C@H]2[C@@H]3CC[C@@H]4C[C@H](O)CC[C@]4(C)[C@H]3CC[C@]12C` stands “inactive”; under `O=C1CCCCCCCCCCCC(=O)OCCO1`, “inactive”.
For the compound `N=C1N=C(N)c2ccccc21`, the outcome was inactive.
Under `CC1=CCC(C(C)(C)O)CC1` (stereo not given) stands “inactive”; under `C=C(C)C(=O)OCCC[Si](OC)(OC)OC`, “inactive”.
Under `CCCC[N+](C)(CCCC)CCCC` stands “inactive”.
With `CC(=O)Nc1cc(S(=O)(=O)O)cc2cc(S(=O)(=O)O)c(N=Nc3ccccc3)c(O)c12`, the result was inactive.
Under `CC(=O)CCC(=O)O` stands “inactive”.
Under `CCCCCCCCSCc1cc(C)c(O)c(CSCCCCCCCC)c1` stands “inactive”.
With `C/C=C(\C)C(=O)OC/C=C(\C)CCC=C(C)C`, the outcome was inactive.
Under `CC(C)OB(OC(C)C)OC(C)C` stands “inactive”; under `CC(C)C(=O)c1ccccc1`, “inactive”; under `COC(=O)C(C)Oc1ccc(Oc2ncc(C(F)(F)F)cc2Cl)cc1` (stereo not given), “inactive”.
Consider `O=S1(=O)CC(Cl)(Cl)C(Cl)(Cl)C1`, for which the result was inactive.
Under `CCCCCCCCOC(=O)c1ccc(O)cc1` stands “inactive”; under `O=c1cc[nH]cc1`, “inactive”.
Under `CC1=CC[C@@H](C(C)(C)O)CC1` stands “inactive”; under `Cc1cc(O)c(C)c(C)c1O`, “inactive”; under `CCOC(=O)CCCCCCCCC(=O)OCC`, “inactive”.
In the case of `CC(O)CNCC(C)O` (stereo not given) it was “inactive”; in that of `O=Cc1ccccc1O`, “inactive”.
Turning to `CC(C)C(=O)OCC=Cc1ccccc1`, the outcome was inactive.
In the case of `NC(=O)c1c(Cl)cccc1Cl` it was “inactive”.
Under `C=CCOCC(O)CO` (stereo not given) stands “inactive”; under `c1coc(CNc2ncnc3nc[nH]c23)c1`, “inactive”; under `CC(C)(C)c1cc(CCC(=O)OCCSCCOC(=O)CCc2cc(C(C)(C)C)c(O)c(C(C)(C)C)c2)cc(C(C)(C)C)c1O`, “inactive”.
In the case of `CCOCC(C)O` (stereo not given) it was “inactive”.
Take `O=C(O)CS`: the outcome was inactive.
